Compound activity (PubChem)
Rows were chosen to be rich in hits. Some 14% of all compounds tested hit in one or more screens of this group.
Shiga toxin inh – Shiga toxin inhibition; Vero cells, Shiga toxin protein synthesis inhibition reporter; inhibition, % at 38.7 µM; 290,000 tested, 9.2% active; AID 2315; in the data active = inhibition mostly above about 28%, no sharp cut-off; inactive = mostly below about 43%
LmPK inh – blocks Leishmania mexicana pyruvate kinase activity. Q27686. purified LmPK, Kinase-Glo ATP luminescence, 1 h. Potency, µM (doses to about 57.5 µM), actives largely listed as inhibitors. 290,000 tested, 0.37% active. AID 1721
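In 50 mM imidazole pH 7.2 with 7 mM MgCl2, LmPK (0.1 nM) turned over PEP (0.5 mM) and ADP (0.1 mM) for 1 h at room temperature. Luciferase read-out of ATP.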
NS1 function inh – blocks influenza NS1 protein function. Potency, µM (highest dose often 46.1 µM). 270,000 tested, 0.4% active. AID 2326; calls by dose curve; note: actives are rising curves; nearly all actives have a fitted effect of over 50% in size
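Compounds were scored for reversing the slow growth caused by influenza A NS1 in S. cerevisiae, measured by optical density at 600 nm. Assay medium contained 2% galactose at pH 6.0; NS1-free yeast of the same strain were the positive control.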
CHX counter – affects cycloheximide protein synthesis inhibition readout, counter-screen; max response, %; 300,000 tested, 12% active; AID 2314; cell reporter, cycloheximide protein synthesis inhibition counterscreen; in the data active = max response mostly above about 13%, no sharp cut-off; inactive = mostly below about 14%; note: read at 38.3 µM for the half of the compounds with a filed dose
FBPA Giardia inh – Giardia lamblia aldolase inhibition; A8B2U2; Potency, µM (series often up to 59.6 µM), usual class: inhibitors; purified Giardia FBPA; 290,000 tested, 0.71% active; note: nearly all actives have a fitted effect of over 55% in size
Target sequence (A8B2U2 whole entry, looked up): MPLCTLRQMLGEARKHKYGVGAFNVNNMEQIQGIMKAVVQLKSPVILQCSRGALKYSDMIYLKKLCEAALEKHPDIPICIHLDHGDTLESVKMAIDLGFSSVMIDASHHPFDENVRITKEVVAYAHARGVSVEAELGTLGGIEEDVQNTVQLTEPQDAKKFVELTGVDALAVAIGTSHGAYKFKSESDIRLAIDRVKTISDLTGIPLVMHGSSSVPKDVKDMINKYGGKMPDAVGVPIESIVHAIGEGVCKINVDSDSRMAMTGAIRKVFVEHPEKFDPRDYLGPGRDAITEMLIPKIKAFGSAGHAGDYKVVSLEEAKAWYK
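Giardia FBPA (40 nM reagent) was preincubated 10 min at RT with compound (up to 57.5 uM final), then substrate plus GAPDH/TPI/NAD/arsenate coupling system with diaphorase/resazurin was added; resorufin fluorescence (525/598 nm) was read after 20 min.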
Each line names hits and unclear results; the compound was inactive in the other large screens. Unless noted, calls come from the whole dose curve; as a rule, active = well fitted curve in the direction sought with a large enough effect; inconclusive = small, poorly fitted or top-dose-only effect, or another doubt; inactive = no such curve, though single readings can be large; an effect the other way counts as inactive or inconclusive.

Nc1ncnc2c1ncn2[C@@H]1O[C@H](COP(=O)(O)O)[C@@H](O)[C@@H]1O	none (no result: Shiga toxin inh, LmPK inh, NS1 function inh, CHX counter)
COc1ccc(C(=O)CC(=O)C(=O)Nc2ccc(C)c(C)c2)cc1	Shiga toxin inh 94.4, CHX counter 17.5
O=c1c2ccccc2nc(COc2ccccc2)n1/N=C/c1c[nH]c2ccccc12	none
COc1ccc(/C=C2\SC(=S)N(CCC(=O)NCCCn3ccnc3)C2=O)cc1	CHX counter 18 (no result: FBPA Giardia inh)
CCN1CCN(C(=O)c2cc(COc3ccc(C(C)=O)cc3OC)on2)CC1	Shiga toxin inh 75, CHX counter 43
O=C(COC(=O)CCC(=O)c1cccs1)Nc1ccc(Cl)cn1	none
O=C(NC1CCCCCCC1)c1ccccc1-c1ccccc1	none
CCCc1ccc(-c2cc(NC(=O)CSc3n[nH]c(N)n3)n(-c3ccccc3)n2)cc1	none
OCC1OC(c2ccc3c(c2)OCO3)C=CC1Oc1cc(Cl)cc(Cl)c1 (centres undefined)	none (no result: Shiga toxin inh, LmPK inh, NS1 function inh, CHX counter)
O=C(Nc1cnccn1)c1ccc(Cl)cc1	Shiga toxin inh 58
O=C1CCN(Cc2ccccc2)CCN1CCOc1ccccc1	Shiga toxin inh 76, CHX counter 42
CC(=O)c1ccc(N2CCN(C(=O)C3CCC3)CC2)cc1	CHX counter 14
C#CCNC(=O)c1ccc(OCc2ccccc2)cc1Cl	Shiga toxin inh 58 (no result: NS1 function inh)
COc1ccc(C(=O)NCC(=O)N2CCN(c3ccc(F)cc3)CC2)cc1	none
CCC(=O)Oc1ccc(NC(=O)CSCc2ccccc2)cc1	Shiga toxin inh 96, CHX counter 25
O=C(CSc1nc2ccccc2c(=O)n1Cc1ccco1)N1CCCCCC1	CHX counter 16.6
O=C(NC(=S)Nc1cccc(O)c1)c1ccco1	Shiga toxin inh 94, CHX counter 54, FBPA Giardia inh inconclusive
COc1ccc(C(=O)Nc2ccccc2NC(=O)c2ccco2)c(OC)c1	none (no result: NS1 function inh)
COCCNC(=O)c1cc(-c2ccccc2OC)on1	CHX counter 17.4
O=C(Nc1ccc(Cl)c(-c2nc3ccccc3[nH]2)c1)c1ccc2c(c1)OCO2	NS1 function inh inconclusive, CHX counter 20
O=C(NCCc1c[nH]c2ccccc12)c1ccco1	CHX counter 18
Cc1ccc(NC(=O)Nc2ccccc2)cc1[N+](=O)[O-]	Shiga toxin inh 146, CHX counter 52
COc1cc(Cl)c(C)cc1NC(=O)c1cccc(OC)c1OC	CHX counter 29.6
Fc1cc(F)c2nc(N3CCCC3)sc2c1	Shiga toxin inh 150.4, CHX counter 29.3 (no result: NS1 function inh)
CN(CC(=O)NC1CCCCCC1)S(=O)(=O)c1ccccc1	Shiga toxin inh 34, CHX counter 12
Cc1ccccc1NC(=O)CSc1ccncc1	CHX counter 14
O=C(CN1CCC(C(=O)c2ccc(Cl)cc2)CC1)Nc1ccc2c(c1)OCCO2	CHX counter 17
Cc1ccccc1NC(=O)Cc1ccccc1	none
O=C1CCC(C(=O)N2CCCC(N3CCN(c4cccc(C(F)(F)F)c4)CC3)C2)=NN1 (centres undefined)	none (no result: FBPA Giardia inh)
O=c1nc2c(O)cccn2c2c1c(=O)[nH]c1ccccc12	FBPA Giardia inh inconclusive
CC(CCN)(CCN)[N+](=O)[O-]	none (no result: Shiga toxin inh, LmPK inh, CHX counter, FBPA Giardia inh)
O=C(c1ccncc1)N1CCCC(N2CCN(c3ccc(F)cc3)CC2)C1 (centres undefined)	Shiga toxin inh 39, CHX counter 27 (no result: FBPA Giardia inh)
N#Cc1ccccc1CN1C(=O)NC2(CCCCCC2)C1=O	none
COc1cccc(OC)c1NC(=O)CN1CCN(C)CC1	FBPA Giardia inh inconclusive
O=c1c2ccccc2cnn1CCOc1cccc(Br)c1	Shiga toxin inh 120, CHX counter 51
COc1cccc(-c2cncnc2NCc2ccc(OC)cc2OC)c1	none (no result: Shiga toxin inh, LmPK inh, NS1 function inh, CHX counter)
CCOC(=O)CSc1nc2ccc(N)cc2s1	none
CN1CCC(=NNC(=O)C(=O)Nc2cccc(Br)c2)CC1	none (no result: NS1 function inh)
COC(=O)c1ccc(N(CC(=O)NC2CCCC2)C(=O)c2ccc(C)s2)cc1	none (no result: FBPA Giardia inh)
COc1ccccc1NC(=O)CCNS(=O)(=O)c1ccc2c(c1)CCN2C(C)=O	none
O=C(Nc1cccs1)Nc1ccc(F)cc1F	CHX counter 20.0
O=C(Nc1nnc(C23CC4CC(CC(C4)C2)C3)s1)c1ccco1	Shiga toxin inh 53, CHX counter 35
C/C(=N\NC(=O)C(=O)Nc1cc(C)ccc1C)c1ccncc1	none
Fc1ccccc1CNCc1ccc2c(c1)OCO2	CHX counter 19
Cc1ccc(NC(=O)OCCN2CCN(Cc3ccccc3)CCC2=O)cc1	none
Cc1[nH]n(-c2ccc([N+](=O)[O-])cc2)c(=O)c1C=NCCN1CCN(C(=O)C(C)C)CC1	LmPK inh 14µM (no result: NS1 function inh)
c1ccc(OCCOc2cccc3cccnc23)cc1	Shiga toxin inh 68, CHX counter 33
CCOc1ccccc1N1CCN(C(=O)c2ccc3c(c2)OCO3)CC1	none (no result: FBPA Giardia inh)
O=[N+]([O-])/C=C\c1cc2ccccc2[nH]1	none (no result: Shiga toxin inh, LmPK inh, CHX counter, FBPA Giardia inh)
c1ccc(OCCN2CCOCC2)cc1	FBPA Giardia inh inconclusive
O=C(Nc1ccc2c(c1)OC1(CCCC1)O2)C1CC1	CHX counter 17
O=C(NNC(=O)c1ccc(Cn2cccn2)o1)NC12CC3CC(CC(C3)C1)C2	none (no result: FBPA Giardia inh)
CCc1ccc2oc(C(=O)NCCc3ccc(S(N)(=O)=O)cc3)cc(=O)c2c1	none
Cc1cc(NCc2ccccn2)n2ncc(-c3ccccc3)c2n1	Shiga toxin inh 69.8, CHX counter 43.9
COc1ccc(-c2nc3c(n2O)CCc2c-3no[n+]2[O-])cc1	CHX counter 13
N[C@@H](Cc1cc(I)c(O)c(I)c1)C(=O)O	none
COc1ccccc1C(=O)N/C(=C\c1ccccc1)C(=O)NC(C)C(=O)O (centres undefined)	NS1 function inh inconclusive
COc1ccc(C=Nc2cccnc2N)cc1	CHX counter 24 (no result: Shiga toxin inh)
COc1ccc(-c2coc3cc(OC(=O)N4CCOCC4)ccc3c2=O)cc1	Shiga toxin inh 30.9, CHX counter 25.7
Cc1ccc(/C=N/NC(=O)C2(C)CC2(Br)Br)cc1 (centres undefined)	CHX counter 13.2
CCOC(=O)c1ccc(NC2=CC(=O)C(=O)c3ccccc32)cc1	none (no result: FBPA Giardia inh)
O=C(Nc1ccnc(-c2ccncc2)n1)c1ccccc1Cl	none (no result: NS1 function inh)
Cc1cc(C)nc(N/N=C/C=C/c2ccccc2)n1	Shiga toxin inh 56.7, CHX counter 29.3
COc1cc(C(=O)Nc2ccc3ccccc3c2)cc(OC)c1OC	CHX counter 14
O=C(CC1C(=O)NCCN1Cc1ccccn1)NCCc1ccccc1F (centres undefined)	Shiga toxin inh 36.2 (no result: FBPA Giardia inh)
COc1ccc2c(ccc[n+]2CC(=O)c2ccccc2)c1	none
COc1cccc(S(=O)(=O)NCc2ccc(C(=O)Nc3cccc(Cl)c3)cc2)c1	none
CCCOc1cccc(-c2nnc(NC(=O)c3ccco3)s2)c1	none (no result: FBPA Giardia inh)
CC1(C)OC(=O)C(=CNc2cccc(O)c2)C(=O)O1	none
COc1cc(/C=C2/SC(=O)NC2=O)ccc1OC(=O)c1ccco1	LmPK inh inconclusive
CCOC(=O)c1sc(=NC(=O)c2ccc(C)cc2)n(C)c1C	Shiga toxin inh 71.3, CHX counter 51.5 (no result: NS1 function inh)
